Reference: PubChem BioAssay (NCATS)
Values without a mark were called inactive. Records with an inconclusive call do not appear. A call without a number means that no potency is given here. The source made the active and inactive calls. Unless noted, calls come from the whole dose curve; as a rule, active = well fitted curve in the direction sought with a large enough effect; inconclusive = small, poorly fitted or top-dose-only effect, or another doubt; inactive = no such curve, though single readings can be large; an effect the other way counts as inactive or inconclusive. Residues, ends and D or L forms follow the SMILES beside them. *: point of attachment. Cbz = O=C(OCc1ccccc1)*

What was measured:
[1] = target: Beta-2 adrenergic receptor (Homo sapiens) (UniProt P07550); experiment: qHTS validation assay of beta-arrestin-biased ligands of beta2-adrenergic receptor (AID 485366)
Procedure, shortened: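 Tango cells (recombinant beta2-AR with recombinant beta-arrestin; recruitment releases tTA driving luciferase) were treated with compounds titrated up to 46 microM for 18 hr at 37 degrees C. Luminescence gave %Activity, and concentration-response curves were curve-classified.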

[2] = target: ATP-dependent 6-phosphofructokinase (Trypanosoma brucei brucei) (UniProt O15648); experiment: qHTS Validation Assay to Find Inhibitors of T. brucei phosphofructokinase (AID 485368)
Sequence of ATP-dependent 6-phosphofructokinase (Trypanosoma brucei brucei) (O15648 whole entry, looked up): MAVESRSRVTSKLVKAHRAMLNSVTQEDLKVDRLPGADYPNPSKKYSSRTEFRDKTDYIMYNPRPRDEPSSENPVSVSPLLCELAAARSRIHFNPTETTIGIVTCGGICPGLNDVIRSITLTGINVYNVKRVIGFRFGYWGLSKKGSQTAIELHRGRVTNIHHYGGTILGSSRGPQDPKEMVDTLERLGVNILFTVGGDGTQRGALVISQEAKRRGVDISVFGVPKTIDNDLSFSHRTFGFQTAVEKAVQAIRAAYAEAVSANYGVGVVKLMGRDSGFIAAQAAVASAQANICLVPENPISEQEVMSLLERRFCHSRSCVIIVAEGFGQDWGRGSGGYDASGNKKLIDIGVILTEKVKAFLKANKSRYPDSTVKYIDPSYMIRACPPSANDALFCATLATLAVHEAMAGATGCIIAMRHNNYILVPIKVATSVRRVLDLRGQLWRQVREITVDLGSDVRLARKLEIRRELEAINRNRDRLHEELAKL
Procedure, shortened: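 Compounds (up to 57 uM, titration series) were pinned into substrate buffer, then 1.25 nM PFK added; after 45 min at room temperature, ADP product was quantified by ADP-Glo luminescence and concentration-response curves fitted.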

[3] = Quantitative high throughput screen for delayed death inhibitors of the malarial parasite plastid, 96 hour incubation (AID 488745); note: nearly all actives have a fitted effect of over 70% in size; note: potency is the fitted concentration of half-maximal effect
Procedure, shortened: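 Luciferase-expressing P. falciparum in erythrocytes (2% hematocrit, 0.1% parasitemia) incubated with compound for 96 h at 37 C, 5% CO2, in RPMI 1640 with 0.5% Albumax. Growth inhibition read as decreased luminescence.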

[4] = Quantitative high throughput screen for delayed death inhibitors of the malarial parasite plastid, 48 hour incubation (AID 488752); note: nearly all actives have a fitted effect of over 65% in size; note: potency is the fitted concentration of half-maximal effect
Procedure, shortened: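 Erythrocytes infected with firefly luciferase-expressing P. falciparum (2% hematocrit, 0.1% parasitemia) cultured with compound for 48 h at 37 C, 5% CO2, in RPMI 1640/0.5% Albumax. Growth inhibition read as loss of luminescence.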

[5] = target: Thioredoxin reductase 1, cytoplasmic (Rattus norvegicus) (UniProt O89049); experiment: qHTS Assay for Substrates of Mammalian Selenoprotein Thioredoxin Reductase 1 (TrxR1) (AID 488772);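 note: NADPH fluorescence in the first read after selenite addition and not the 8 min delta; series mostly up to about 57 µM; a drop in NADPH fluorescence below the no-compound background marks a TrxR1 substrate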
Procedure, shortened: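 Quantitative HTS in Tris-HCl buffer at pH 7.5 with EDTA and Tween-20, using rat TrxR1, 400 uM NADPH and 400 uM selenite (final). A fall in initial NADPH fluorescence relative to background marked substrate behaviour.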

[6] = target: Thioredoxin reductase 1, cytoplasmic (Rattus norvegicus) (UniProt O89049); experiment: qHTS Assay for Inhibitors of Mammalian Selenoprotein Thioredoxin Reductase 1 (TrxR1) (AID 488773); conditions: Potency: inhibition;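 note: drop in NADPH fluorescence over an 8 min run after selenite addition; series mostly up to about 57 µM; nearly all actives have a fitted effect of over 40% in size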
Procedure, shortened: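 Steps: enzyme (90 nM) plus NADPH (400 uM final), 5 min at ~22 deg C; compound added, 15 min; selenite (400 uM final) added; fluorescence followed for 8 min. Concentration-response curves derived from the normalized delta values.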

[7] = target: Flap endonuclease 1 (Homo sapiens) (UniProt P39748); experiment: qHTS Validation Assay for the Inhibitors of Human Flap endonuclease 1 (FEN1) (AID 488816)
Sequence of Flap endonuclease 1 (Homo sapiens) (P39748 whole entry, looked up): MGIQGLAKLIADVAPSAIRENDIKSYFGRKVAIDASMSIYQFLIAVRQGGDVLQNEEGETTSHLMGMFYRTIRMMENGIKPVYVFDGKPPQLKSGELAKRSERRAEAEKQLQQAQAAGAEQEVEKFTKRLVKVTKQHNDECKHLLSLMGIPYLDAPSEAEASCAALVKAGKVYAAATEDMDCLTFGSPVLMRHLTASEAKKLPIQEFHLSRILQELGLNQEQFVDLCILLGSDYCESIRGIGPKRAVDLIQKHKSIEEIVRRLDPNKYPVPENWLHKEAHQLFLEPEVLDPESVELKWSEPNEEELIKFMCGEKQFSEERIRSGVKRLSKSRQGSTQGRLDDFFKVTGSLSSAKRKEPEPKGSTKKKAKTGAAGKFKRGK
Procedure, shortened: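 FEN1, dispensed as a 10 nM reagent, was preincubated with pin-transferred compounds for 15 min at room temperature before substrate was added (50 nM final). Plates were read at 0 and 15 min, and a four-parameter Hill equation was fitted to the concentration-response data.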

[8] = target: M-phase phosphoprotein 8 (Homo sapiens) (UniProt Q99549); experiment: qHTS Validation Assay for Inhibitors for MPP8 Chromodomain Interactions with Methylated Histone Tails (AID 488949);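 note: AlphaScreen signal from MPP8 chromodomain bound to biotinylated H3K9me3 peptide; top concentration of the series differs between compounds; nearly all actives have a fitted effect of over 55% in size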
Procedure, shortened: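 AlphaScreen read-out: streptavidin donor and nickel chelate acceptor beads (final 10 ug/mL), 30 min in the dark at RT. Complex of 50 nM MPP8 and 50 nM b-H3(1-18)K9me3 peptide had been exposed to compounds for 30 min beforehand.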

[9] = target: Chromobox protein homolog 1 (Homo sapiens) (UniProt P83916); experiment: qHTS Validation Assay for Inhibitors of HP1-beta Chromodomain Interactions with Methylated Histone Tails (AID 488953);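 note: loss of AlphaScreen luminescence from HP1-beta binding biotinylated H3K9me3 peptide; series mostly up to about 110 µM; nearly all actives have a fitted effect of over 50% in size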
Sequence of Chromobox protein homolog 1 (Homo sapiens) (P83916 whole entry, looked up): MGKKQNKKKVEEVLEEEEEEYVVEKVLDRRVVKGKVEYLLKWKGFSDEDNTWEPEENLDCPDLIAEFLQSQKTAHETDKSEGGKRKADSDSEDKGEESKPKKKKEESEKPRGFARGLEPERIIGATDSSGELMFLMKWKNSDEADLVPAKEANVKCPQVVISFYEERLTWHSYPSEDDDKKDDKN
Procedure, shortened: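 HP1-beta (50 nM) preformed 30 min with biotinylated H3(1-18)K9me3 peptide (50 nM) in PBS pH 7.4, 0.01% Tween-20. Compounds added for 30 min at room temperature. Complex disruption read by AlphaScreen with streptavidin donor/nickel chelate acceptor beads (10 ug/mL each).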

[10] = target: Methanococcus maripaludis chaperonin (MmCpn) (UniProt Q6LX38); experiment: High-Throughput Screening for Modulators of Cytosolic Chaperonin Activity: MmCpn Primary Screen (AID 488978);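 note: 50 nM MmCpn enzyme hydrolysing 30 µM ATP at 37 °C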
Sequence of Methanococcus maripaludis chaperonin (MmCpn) (Q6LX38 1-543): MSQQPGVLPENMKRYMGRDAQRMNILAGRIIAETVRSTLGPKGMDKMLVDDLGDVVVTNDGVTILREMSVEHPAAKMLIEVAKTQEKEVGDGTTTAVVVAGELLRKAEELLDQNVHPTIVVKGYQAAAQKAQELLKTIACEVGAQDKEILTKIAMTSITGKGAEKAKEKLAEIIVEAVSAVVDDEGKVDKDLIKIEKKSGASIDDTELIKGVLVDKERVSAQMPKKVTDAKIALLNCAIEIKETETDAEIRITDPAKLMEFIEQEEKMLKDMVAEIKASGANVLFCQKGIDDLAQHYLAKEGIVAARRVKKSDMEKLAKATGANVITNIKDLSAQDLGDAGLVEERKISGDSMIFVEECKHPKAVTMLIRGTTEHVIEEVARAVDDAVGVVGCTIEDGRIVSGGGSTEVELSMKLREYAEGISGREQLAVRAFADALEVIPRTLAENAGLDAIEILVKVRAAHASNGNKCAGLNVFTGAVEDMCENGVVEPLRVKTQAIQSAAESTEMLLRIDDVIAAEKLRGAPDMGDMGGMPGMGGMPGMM
Procedure, shortened: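 ADP formation read by HTRF Transcreener, 665/590 nm emission after 320 nm excitation. Enzyme: archaeal chaperonin at 50 nM final; substrate ATP 30 uM final; 10 min, 37C, after 5 min compound preincubation at RT.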

[11] = target: Transient receptor potential cation channel subfamily V member 1 (Homo sapiens) (UniProt Q8NER1); experiment: HTS Assay for Compounds that Act as Enhancers of the Vanilloid Receptor 1 (AID 488979)
Procedure, shortened: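 TRPV1-expressing cells loaded with Fluo-8 calcium dye; compounds added and calcium influx read kinetically for 3 min (agonist phase), then capsaicin at EC20 added and read 2 min more for enhancement. Fluorescence ex 480/em 520 nm.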

[12] = target: Thyrotropin receptor (Homo sapiens) (UniProt P16473); experiment: qHTS Assay for Antagonists of the Thyroid Stimulating Hormone Receptor (AID 488980); note: series mostly up to about 58 µM
Sequence of Thyrotropin receptor (Homo sapiens) (P16473 whole entry, looked up): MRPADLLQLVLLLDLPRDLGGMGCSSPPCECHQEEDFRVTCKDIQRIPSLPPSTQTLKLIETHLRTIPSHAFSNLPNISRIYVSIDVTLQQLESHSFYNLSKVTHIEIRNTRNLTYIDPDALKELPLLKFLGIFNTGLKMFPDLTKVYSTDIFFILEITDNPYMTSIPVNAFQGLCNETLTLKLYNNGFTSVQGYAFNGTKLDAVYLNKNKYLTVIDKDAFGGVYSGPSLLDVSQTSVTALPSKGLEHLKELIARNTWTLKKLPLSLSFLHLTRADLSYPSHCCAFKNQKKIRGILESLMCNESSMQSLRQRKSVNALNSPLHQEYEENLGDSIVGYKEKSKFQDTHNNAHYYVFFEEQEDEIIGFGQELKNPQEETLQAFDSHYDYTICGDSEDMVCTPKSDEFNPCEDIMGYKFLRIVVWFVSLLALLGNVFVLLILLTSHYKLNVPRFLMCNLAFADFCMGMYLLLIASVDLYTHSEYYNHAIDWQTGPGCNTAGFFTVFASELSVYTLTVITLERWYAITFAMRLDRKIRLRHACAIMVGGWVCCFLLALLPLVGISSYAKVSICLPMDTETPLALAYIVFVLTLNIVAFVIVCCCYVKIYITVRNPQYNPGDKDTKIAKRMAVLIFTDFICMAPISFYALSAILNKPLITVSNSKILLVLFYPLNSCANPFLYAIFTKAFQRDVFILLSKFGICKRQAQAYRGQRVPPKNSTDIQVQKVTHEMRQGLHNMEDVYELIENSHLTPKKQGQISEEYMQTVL
Procedure, shortened: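 TSHR-HEK293 cells; 70 uM RO 20-1724 PDE inhibitor; compound + EC80 TSH (4 nM final); anti-cAMP cryptate antibody/cAMP-d2 in lysis buffer, 30 min RT; HTRF 665/620 nm read.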

[13] = target: D(1A) dopamine receptor (Homo sapiens) (UniProt P21728); experiment: HTS Assay for Allosteric Agonists of the Human D1 Dopamine Receptor: Primary Screen for Agonists (AID 488981)
Sequence of D(1A) dopamine receptor (Homo sapiens) (P21728 whole entry, looked up): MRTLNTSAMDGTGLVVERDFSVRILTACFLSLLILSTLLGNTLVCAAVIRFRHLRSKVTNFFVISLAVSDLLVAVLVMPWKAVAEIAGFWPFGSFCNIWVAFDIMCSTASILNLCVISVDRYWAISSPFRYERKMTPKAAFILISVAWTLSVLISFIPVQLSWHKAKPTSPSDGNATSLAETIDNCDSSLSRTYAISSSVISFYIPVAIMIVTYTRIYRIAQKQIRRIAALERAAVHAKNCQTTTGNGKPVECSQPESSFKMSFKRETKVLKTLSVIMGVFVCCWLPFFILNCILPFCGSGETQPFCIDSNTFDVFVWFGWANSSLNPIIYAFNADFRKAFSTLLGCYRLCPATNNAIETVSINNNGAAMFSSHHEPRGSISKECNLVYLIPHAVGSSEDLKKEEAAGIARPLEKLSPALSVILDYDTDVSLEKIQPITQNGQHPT
Procedure, shortened: (§1)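 Tetracycline-induced HEK293 T-REx cells force-coupled to calcium signalling were incubated overnight at 30 C and dye-loaded at room temperature. Calcium flux over 180 s after compound addition flagged agonists; a further 180 s read after EC20 dopamine flagged potentiators.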

[14] = target: ATPase family AAA domain-containing protein 5 (Homo sapiens) (UniProt Q96QE3); experiment: Validation screen for small molecules that inhibit ELG1-dependent DNA repair in human embryonic kidney (HEK293T) cells expressing luciferase-tagged ELG1 (AID 493107); note: nearly all actives have a fitted effect of over 70% in size; note: potency is the fitted concentration of half-maximal effect
Sequence of ATPase family AAA domain-containing protein 5 (Homo sapiens) (Q96QE3 whole entry, looked up, the tested form may be a part): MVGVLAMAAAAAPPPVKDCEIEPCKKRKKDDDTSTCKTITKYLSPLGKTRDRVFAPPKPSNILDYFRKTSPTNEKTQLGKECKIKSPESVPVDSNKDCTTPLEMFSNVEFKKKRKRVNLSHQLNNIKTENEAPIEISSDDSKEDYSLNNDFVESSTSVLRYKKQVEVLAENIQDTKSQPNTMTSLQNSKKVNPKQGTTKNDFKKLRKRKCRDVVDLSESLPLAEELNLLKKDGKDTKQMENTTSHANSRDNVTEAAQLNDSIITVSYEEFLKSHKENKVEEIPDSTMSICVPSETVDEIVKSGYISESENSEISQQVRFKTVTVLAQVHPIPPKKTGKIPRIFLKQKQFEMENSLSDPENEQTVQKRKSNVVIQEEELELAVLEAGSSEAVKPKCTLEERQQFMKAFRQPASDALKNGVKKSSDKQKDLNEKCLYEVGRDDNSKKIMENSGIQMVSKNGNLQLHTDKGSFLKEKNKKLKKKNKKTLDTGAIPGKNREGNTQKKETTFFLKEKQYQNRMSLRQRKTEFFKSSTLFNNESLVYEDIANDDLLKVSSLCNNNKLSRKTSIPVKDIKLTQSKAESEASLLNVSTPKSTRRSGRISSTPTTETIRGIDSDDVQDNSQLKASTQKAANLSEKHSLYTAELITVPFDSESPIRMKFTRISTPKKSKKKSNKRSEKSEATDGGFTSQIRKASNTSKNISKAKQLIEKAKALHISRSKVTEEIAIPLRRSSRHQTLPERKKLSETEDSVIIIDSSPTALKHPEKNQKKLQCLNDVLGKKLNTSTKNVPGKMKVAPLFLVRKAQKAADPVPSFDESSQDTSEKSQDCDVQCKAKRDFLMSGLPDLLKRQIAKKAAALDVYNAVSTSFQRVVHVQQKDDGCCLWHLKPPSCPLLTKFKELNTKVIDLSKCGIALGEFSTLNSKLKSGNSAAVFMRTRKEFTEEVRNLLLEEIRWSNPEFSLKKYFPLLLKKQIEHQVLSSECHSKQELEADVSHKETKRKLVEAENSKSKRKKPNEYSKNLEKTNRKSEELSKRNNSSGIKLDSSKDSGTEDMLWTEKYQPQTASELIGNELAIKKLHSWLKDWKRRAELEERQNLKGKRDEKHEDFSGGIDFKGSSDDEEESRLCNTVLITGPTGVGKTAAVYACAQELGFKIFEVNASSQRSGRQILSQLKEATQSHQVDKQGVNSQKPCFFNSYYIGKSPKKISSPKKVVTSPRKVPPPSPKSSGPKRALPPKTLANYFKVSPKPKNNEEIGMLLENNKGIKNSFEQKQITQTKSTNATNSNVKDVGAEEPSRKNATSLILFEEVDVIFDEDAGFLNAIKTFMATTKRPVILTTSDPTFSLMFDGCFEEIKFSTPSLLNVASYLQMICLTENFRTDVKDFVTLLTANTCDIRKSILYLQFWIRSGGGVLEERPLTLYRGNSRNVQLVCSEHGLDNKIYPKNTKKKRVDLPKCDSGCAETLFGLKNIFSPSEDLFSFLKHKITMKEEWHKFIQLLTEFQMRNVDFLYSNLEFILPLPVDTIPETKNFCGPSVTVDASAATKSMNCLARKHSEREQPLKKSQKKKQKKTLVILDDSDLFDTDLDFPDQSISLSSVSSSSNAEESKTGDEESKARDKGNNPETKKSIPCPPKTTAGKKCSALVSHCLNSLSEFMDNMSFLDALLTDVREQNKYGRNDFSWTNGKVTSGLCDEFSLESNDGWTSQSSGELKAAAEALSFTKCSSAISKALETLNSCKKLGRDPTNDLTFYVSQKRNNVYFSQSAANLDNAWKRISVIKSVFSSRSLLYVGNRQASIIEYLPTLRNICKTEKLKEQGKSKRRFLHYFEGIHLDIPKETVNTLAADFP
Procedure, shortened: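 HEK293T cells expressing luciferase-tagged ELG1, 2,000 per well, treated with 5-fluorouridine plus compound for 16 h at 37 C. ONE-Glo luminescence after 30 min at room temperature reports ELG1 reporter level.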

[15] = target: Thyrotropin-releasing hormone receptor (Homo sapiens) (UniProt P34981); experiment: qHTS for Small Molecule Agonists and Allosteric Enhancers of Human TRH Receptor: Validation Screen for Agonists (AID 493127;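 active = calcium activation more than 3 SD above the typical response in the agonist read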); conditions: TRH receptor agonist cell assay; at 2 µM; hits give high values
Sequence of Thyrotropin-releasing hormone receptor (Homo sapiens) (P34981 whole entry, looked up): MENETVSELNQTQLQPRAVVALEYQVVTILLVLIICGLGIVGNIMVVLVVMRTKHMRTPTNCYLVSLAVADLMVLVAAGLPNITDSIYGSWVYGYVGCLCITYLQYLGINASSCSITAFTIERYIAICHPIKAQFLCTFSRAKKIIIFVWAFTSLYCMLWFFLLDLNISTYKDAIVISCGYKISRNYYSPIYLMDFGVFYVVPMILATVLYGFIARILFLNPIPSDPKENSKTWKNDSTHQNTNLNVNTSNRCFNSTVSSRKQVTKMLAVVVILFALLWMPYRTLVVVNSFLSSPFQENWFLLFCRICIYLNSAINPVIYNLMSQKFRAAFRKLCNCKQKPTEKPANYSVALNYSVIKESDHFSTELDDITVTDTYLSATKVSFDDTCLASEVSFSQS
Procedure, shortened: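 TRHR cells loaded with fluo-8 calcium dye; FDSS kinetic fluorescence (Ex 480/Em 530) read at 1 s/cycle after 23 nL compound addition. Agonist-mode calcium response recorded before the 10 nM TRH (EC20) addition.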

[16] = target: D(1A) dopamine receptor (Homo sapiens) (UniProt P21728); experiment: HTS Assay for Allosteric Agonists of the Human D1 Dopamine Receptor: Primary Screen for Potentiators (AID 488982); note: potency is the fitted concentration of half-maximal effect
Procedure, shortened: as §1

[17] = target: D(1A) dopamine receptor (Homo sapiens) (UniProt P21728); experiment: HTS Assay for Allosteric Agonists of the Human D1 Dopamine Receptor: Primary Screen for Antagonists (AID 488983);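 note: calcium flux response to an EC80 dopamine challenge measured with no-wash dye; nearly all actives have a fitted effect of over 65% in size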; note: potency is the fitted concentration of half-maximal effect
Procedure, shortened: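 Tetracycline-induced HEK293 T-REx D1 line, force-coupled to calcium flux, read with no-wash calcium dye. Compound added after 10 s baseline, read 180 s for agonism, then EC80 dopamine added and read a further 180 s.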

[18] = Validation screen for small molecules that induce genotoxicity in human embryonic kidney (HEK293T) cells expressing luciferase-tagged ELG1 (AID 493106)
Procedure, shortened: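 HEK293T cells expressing luciferase-tagged ELG1, 2,000 cells/well, exposed to compound 16 hr at 37 °C, 5% CO2. Luciferase read after ONE-Glo, 30 min at room temperature; increased signal indicates genetic stress.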

| SMILES | outcome [1] | Potency [2] | Potency [3] | Potency [4] | outcome [5] | Potency [6] | Potency [7] | Potency [8] | Potency [9] | outcome [10] | outcome [11] | outcome [12] | Potency [13] | Potency [14] | activation [15] [%] | Potency [16] | Potency [17] | Potency [18] |
| --- | --- | --- | --- | --- | --- | --- | --- | --- | --- | --- | --- | --- | --- | --- | --- | --- | --- | --- |
| N[C@H](C(=O)O)c1cc(O)cc(O)c1 | inactive | inactive | inactive | inactive | inactive | inactive | inactive | inactive | inactive | inactive | inactive | inactive | inactive | inactive | 0.0625 |  |  |  |
| Cn1c(=O)[nH]c2ncn(C)c2c1=O | inactive | inactive | inactive | inactive | inactive | inactive | inactive | inactive | inactive | inactive | inactive | inactive | inactive | inactive | 0.188 | inactive | inactive | inactive |
| NCCCCN=C(N)N | inactive | inactive | inactive | inactive | inactive | inactive | inactive | inactive | inactive | inactive | inactive | inactive | inactive | inactive | 0.812 |  | inactive | inactive |
| CN[C@H](CC(=O)O)C(=O)O | inactive | inactive | inactive | inactive | inactive | inactive | inactive | inactive | inactive | inactive | inactive | inactive | inactive | inactive | 1 | inactive | inactive | inactive |
| CC1C(=O)N(C)C(=O)c2nc[nH]c21 (stereo not given) | inactive | inactive | inactive | inactive | inactive | inactive | inactive | inactive | inactive | inactive | inactive | inactive | inactive | inactive | 1.25 | inactive | inactive | inactive |
| CC(C)[C@H](NC(=O)OCc1ccccc1)C(=O)N[C@H](C=O)Cc1ccccc1 (Cbz-Val-Phe-aldehyde) | inactive | inactive | 2330 nM (active) | 2940 nM (active) | inactive | inactive | inactive | inactive | inactive | inactive | inactive | inactive | inactive | inactive | 0.25 | 2060 nM (active) | inactive | inactive |
| Nn1nnc2ccccc21 | inactive | inactive | inactive | inactive | inactive | inactive | inactive | inactive | inactive | inactive | inactive | inactive | inactive | inactive | 1.12 | inactive | inactive |  |
| CC(N)=NCCCC[C@@H](N)C(=O)O | inactive | inactive | inactive | inactive | inactive | inactive |  | inactive | inactive | inactive | inactive | inactive | inactive | inactive | 1.31 | inactive | inactive | inactive |
| NCC(O)(CS(=O)(=O)O)c1ccc(Cl)cc1 (stereo not given) | inactive | inactive | inactive | inactive | inactive | inactive | inactive | inactive |  | inactive | inactive | inactive | inactive | inactive | 0.25 | inactive | inactive | inactive |
| O[Si](CCCN1CCCCC1)(c1ccc(F)cc1)C1CCCCC1 (stereo not given) | inactive | inactive | 117 nM (active) | 117 nM (active) | inactive | inactive | inactive | inactive | inactive | inactive |  | inactive |  | inactive | 5.12 | inactive | inactive | inactive |
| NC1(C(=O)O)CCCCC1 | inactive | inactive | inactive | inactive | inactive | inactive | inactive | inactive |  | inactive | inactive | inactive | inactive | inactive | 0.5 | inactive | inactive | inactive |
| CNCCNS(=O)(=O)c1cccc2cnccc12 | inactive | inactive | inactive | inactive | inactive | inactive | inactive | inactive | inactive | inactive |  | inactive | inactive | 9200 nM (active) | 1.44 | inactive | inactive | inactive |
| COc1ccccc1N1CCN(CCCCNC(=O)c2ccc3ccccc3c2)CC1 | inactive | inactive | 2940 nM (active) | 4650 nM (active) | inactive | inactive | inactive | inactive |  | inactive | inactive | inactive | inactive | inactive | 3 |  | 8910 nM (active) | inactive |
| O=c1[nH]c(=O)c2nc3ccccc3nc2[nH]1 | inactive | inactive | inactive | inactive | inactive |  |  | inactive | inactive | inactive | inactive | inactive | inactive |  | 3.81 |  | inactive | inactive |
| CC(=O)/C(C)=N/O | inactive | inactive | inactive | inactive | inactive | inactive | inactive | inactive | inactive | inactive |  | inactive | inactive |  | 0.0625 | inactive |  | inactive |
